Measured values reported in PubChem BioAssay (Tox21).
“And” between values parts separate entries of the source, which are not always exact repeats. Identical values can stand only once. Inconclusive results are not listed. A call without a number means that no potency is given here. Some compounds were tested as several samples or in several runs, with calls that do not always agree. The source made the active and inactive calls. Calls come from the whole dose curve.

Test: p53 small molecule agonists, cell-based qHTS assay: qHTS cell viability counter screen (AID 1963581); note: nearly all actives have a fitted effect of over 45% in size
Settings: p53RE-bla HCT-116 viability, ATP luminescence, 16 h; series mostly up to 66 µM; activity change, negative = cytotoxicity: at the top concentration
From the text: National Center for Advancing Translational Sciences [NCATS]
Division of Preclinical Innovation [DPI]
U.S. Environmental Protection Agency [EPA]
National Institutes of Environmental Health Sciences [NIEHS]
National Toxicology Program [NTP]
U.S. Food and Drug Administration [FDA]
p53, a tumor suppressor protein, is activated following cellular insult, including DNA damage and other cellular stresses. The activation of p53 regulates cell fate by inducing DNA repair, cell cycle arrest, apoptosis, or cellular senescence. The activation of p53, therefore, is a good indicator of DNA damage and other cellular stresses. The CellSensor p53RE-bla HCT-116 cell line (Invitrogen) contains a stably integrated beta-lactamase reporter gene under control of the p53 response elements. The activation of the reporter gene under culture conditions can be detected by fluorescence intensity. This cell line was used to screen the Tox21 compound library in a 1536-well plate format and to identify agonists that activate the p53 signaling pathway. The cytotoxicity of the Tox21 compound library against the p53 RE-bla HCT-116 cell line was tested in parallel by measuring the intra cellular ATP content in the same wells.
Tox21 Assay Protocol Summary:
The p53RE-bla cells were dispensed at 4,000 cells/5 ul/well in 1536-well black wall/clear bottom plates using a Multidrop dispenser. After the assay plates were incubated at a 37 C/5% CO2 incubator for 5 hours, 23 nL of compounds dissolved in DMSO, positive controls or DMSO only was transferred to the assay plate by a pin tool. The plates were incubated at 37 C for 16 hours. After 1 uL of LiveBLAzerTM B/G FRET substrate was added using a Flying Reagent Dispenser, the plates were incubated at room temperature for 2 hours, and fluorescence intensity was measured by an Envision plate reader. For cell viability readout that measures cytotoxicity, 4 ul/well of CellTiter-Glo reagent was added into the assay plates using a Flying Reagent Dispenser. After 30 min incubation at room temperature, the luminescence intensity in the plates was measured using a ViewLux plate reader.
Potency is the fitted concentration of half-maximal effect.

Row | Structure (SMILES) | Potency | activity change, negative = cytotoxicity
1 | CC(C)(Oc1ccc(C2CC2(Cl)Cl)cc1)C(=O)O (stereo not given) | inactive | –
2 | Oc1ccc(O)cc1 | – | 26.6% [at 30.3 µM] (inactive)
3 | CC/C(=C(\c1ccccc1)c1ccc(OCCN(C)C)cc1)c1ccccc1 | inactive and 51.3 µM (active) | –
4 | Cc1ccc(C)c(S(=O)(=O)O)c1 | inactive | –
5 | Clc1ccccn1 | inactive | –
6 | OC1CCCCC1 | inactive | –
7 | C#C[C@]1(O)CC[C@H]2[C@@H]3CCc4cc(O)ccc4[C@H]3CC[C@@]21C | – | 17.1% [at 30.3 µM] (inactive)
8 | O=C(O)Cn1c(=O)n(Cc2ccc(Br)cc2F)c(=O)c2ccc(Cl)cc21 | inactive | –
9 | OCC1CCCO1 (stereo not given) | – | 1.96% (inactive)
10 | C=C(C)C(N)=O | inactive | –
11 | C=C(C)C(=O)O[C@H]1C[C@@H]2CC[C@@]1(C)C2(C)C | inactive | –
12 | C/C=C/c1ccc(OC)cc1 | inactive | –
13 | NC=O | inactive | –
14 | CN(C)CCCN | inactive | –
15 | O=C(O)c1cccc(C(=O)O)c1 | inactive | –
16 | O=C(O)Cc1ccccc1Nc1c(Cl)cccc1Cl | inactive | –
17 | NC(N)=NC(N)=NCCc1ccccc1 | inactive | –
18 | c1ccc2scnc2c1 | – | -3.11% (inactive)
19 | CCCOC(=O)c1ccccc1 | inactive | –
20 | C=C(C)C1CC=C(C)C(OC(C)=O)C1 (stereo not given) | inactive | –

Row | Structure (SMILES) | Potency | activity change, negative = cytotoxicity
21 | CCCC(O)C(CC)CO (stereo not given) | inactive | –
22 | c1ccc2[nH]cnc2c1 | – | -7.33% (inactive)
23 | O=C(O)c1ccccc1 | inactive | –
24 | C[C@H]1C[C@H]2[C@@H]3CCC4=CC(=O)C=C[C@]4(C)[C@@]3(F)[C@@H](O)C[C@]2(C)[C@@]1(O)C(=O)CO | inactive | –
25 | CCOCCO | inactive | –
26 | Cc1cc(C)c(O)c(C)c1 | inactive | –
27 | CCCCCCC(C)O (stereo not given) | inactive | –
28 | OCc1ccc(Cl)cc1Cl | inactive | –
29 | O=C1c2c(O)cccc2Cc2cccc(O)c21 | inactive | –
30 | CC(=O)OC/C=C(C)/C=C/C=C(C)/C=C/C1=C(C)CCCC1(C)C | inactive | –
31 | CC1=C(/C=C/C(C)=C/C=C/C(C)=C/C(=O)O)C(C)(C)CCC1 | inactive | –
32 | OCCOCCOCCO | inactive | –
33 | CC(C)[C@@H]1CC[C@@H](C)C[C@H]1O | inactive | –
34 | CCCCOCCOCCSC#N | – | -5.38% (inactive)
35 | CC(C)OB(OC(C)C)OC(C)C | – | -6.21% (inactive)
36 | CC(=O)OC[C@H]1O[C@@](COC(C)=O)(O[C@H]2O[C@H](COC(C)=O)[C@@H](OC(C)=O)[C@H](OC(C)=O)[C@H]2OC(C)=O)[C@@H](OC(C)=O)[C@@H]1OC(C)=O | inactive | –
37 | CCOC(=O)C(C#N)=C(c1ccccc1)c1ccccc1 | inactive | –
38 | c1ccc2c(c1)Cc1ccccc1-2 | inactive | –
39 | Cc1ccc(S(=O)(=O)O)cc1 | inactive | –
40 | O=CCc1ccccc1 | inactive | –
